# Unmarked numbers belong to inactive results. Inconclusive results are not listed. The source made the active and inactive calls.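 The calls were made as follows, unless noted: active = GFP response above 150% of the DMSO level; inconclusive = fewer than 70 events counted for a yeast strain; inactive = the rest.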 Peptide text beside a SMILES is read from it.
# Experiments:
# [1] = yeast AGP1-GFP level changes, GLN3 branch – cell-based, multiplex flow cytometry, S. cerevisiae, primary screen (AID 1887;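 active = GFP signal above the screen-wide mean plus 3 SD, that is over about 124.5% of the solvent control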;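 also: AGP1-GFP fusion strain of S. cerevisiae within a five-strain barcoded multiplex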); conditions: 3 h, at 10 µM, stronger effect = higher value
# [2] = TOR pathway reporter MEP2-GFP, retest of hits – S. cerevisiae, flow cytometry GFP, cherry picks, confirmation (AID 2272;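 active = GFP response above 150% of the DMSO control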;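 also: ratio of well signal to plate DMSO mean so 100% equals DMSO level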); conditions: S. cerevisiae MEP2-GFP strain, 3 h, at 10 µM, stronger effect = higher value
# [3] = yeast AGP1-GFP fluorescence change, single-dose – cell-based, flow cytometry, S. cerevisiae, cherry picks, confirmation (AID 2273);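 also: median GFP channel fluorescence over the whole cell population gate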; conditions: S. cerevisiae AGP1-GFP strain, 3 h, at 10 µM
# [4] = target: Beta-2 adrenergic receptor (Homo sapiens) (UniProt P07550); experiment: agonist-induced loss of surface beta2AR – cell-based, FAP fluorogen, flow cytometry, validation set, pilot screen (AID 504459;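 active = percent response above 42, roughly 3 SD of non-fluorescent test compounds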;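 also: agonist-driven loss of surface beta2AR via internalization measured by FAP dye flow cytometry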); conditions: Am2.2-beta2AR cells, at 10 µM, stronger effect = higher value
# Sequence of Beta-2 adrenergic receptor (Homo sapiens) (P07550 whole entry, looked up): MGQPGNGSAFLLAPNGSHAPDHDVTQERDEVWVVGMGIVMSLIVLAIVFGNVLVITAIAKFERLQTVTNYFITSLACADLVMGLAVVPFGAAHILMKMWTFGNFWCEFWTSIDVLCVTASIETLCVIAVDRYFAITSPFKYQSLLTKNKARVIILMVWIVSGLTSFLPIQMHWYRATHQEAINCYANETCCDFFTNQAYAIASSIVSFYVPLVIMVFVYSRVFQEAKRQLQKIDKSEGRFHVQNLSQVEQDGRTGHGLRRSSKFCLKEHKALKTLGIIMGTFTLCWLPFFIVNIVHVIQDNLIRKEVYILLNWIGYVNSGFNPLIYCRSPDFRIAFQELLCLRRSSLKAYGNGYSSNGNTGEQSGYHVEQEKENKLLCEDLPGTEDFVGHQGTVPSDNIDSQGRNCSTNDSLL
smiles,measurement,setting,value
CC(=O)C1=C(C)OC(N)=C(C(=O)OC(C)C)C12C(=O)Nc1ccccc12 (stereo not given),"GFP response, % of DMSO",[1],101%
CC(C)C[C@H](NC(=O)[C@@H]1CCCN1C(=O)[C@@H](N)Cc1ccc(O)cc1)C(=O)NCC(N)=O (H-YPLG-NH2),"GFP response, % of DMSO",[1],103%
O=C1NC(=O)N(Cc2ccco2)C(=O)/C1=C\c1ccc(-c2ccc(F)cc2)o1,GFP response vs DMSO,[2],99.3%
same,"GFP response, % of DMSO",[3],100%
COc1ccc(N2C(=O)/C(=C/c3ccco3)C(=O)NC2=S)cc1,GFP response vs DMSO,[2],100%
same,"GFP response, % of DMSO",[3],100%
O=C1NC(=O)N(c2ccccc2)C(=O)/C1=C\c1ccc([N+](=O)[O-])o1,GFP response vs DMSO,[2],108%
same,"GFP response, % of DMSO",[3],104%
C=CC1CN2CCC1CC2[C@@H](OC(=O)c1ccc(OC)cc1)c1ccnc2ccccc12 (stereo not given in full),response,[4],1.66%
O=C1NC(=O)C(=Cc2ccc(Sc3ccccc3)o2)C(=O)N1,GFP response vs DMSO,[2],92%
same,"GFP response, % of DMSO",[3],83.6%
O=c1[nH]c(=S)n(-c2ccccc2)c(O)c1/C=N/N1CCOCC1,GFP response vs DMSO,[2],99%
same,"GFP response, % of DMSO",[3],99.8%
Fc1ccc(C(OCCN2CCCC2)c2ccc(Br)cc2)cc1 (stereo not given),response,[4],11.4%
CN1C(=O)NC(=O)/C(=C\C=C\c2ccccc2[N+](=O)[O-])C1=O,GFP response vs DMSO,[2],105%
same,"GFP response, % of DMSO",[3],108%
CCNC(=O)[C@H]1O[C@@H](n2cnc3c(N)ncnc32)[C@H](O)[C@@H]1O,"GFP response, % of DMSO",[1],91.5%
same,response,[4],0.15%
O=C1NC(=O)N(CCC2=CCCCC2)C(=O)/C1=C/c1cccs1,GFP response vs DMSO,[2],96.2%
same,"GFP response, % of DMSO",[3],84%
O=C1NC(=O)N(CCc2ccc(F)cc2)C(=O)/C1=C/c1cccs1,GFP response vs DMSO,[2],94.4%
same,"GFP response, % of DMSO",[3],101%
CN1C(=O)C(=Cc2ccc(Sc3ccccc3)o2)C(=O)N(C)C1=S,GFP response vs DMSO,[2],106%
same,"GFP response, % of DMSO",[3],99.3%
Nc1ccc2ccc3cccc[n+]3c2c1,GFP response vs DMSO,[2],257% (active)
same,"GFP response, % of DMSO",[3],110%
O=C1C=Cc2ccccc2C1=O,response,[4],-20.4%
CCN1C(=O)NC(=O)/C(=C\c2cn(CC(=O)N3CCCC3)c3ccccc23)C1=O,GFP response vs DMSO,[2],106%
same,"GFP response, % of DMSO",[3],102%
Cc1ccc(N2C(=O)NC(=O)/C(=C\c3cn(CC(=O)O)c4ccccc34)C2=O)cc1,GFP response vs DMSO,[2],100%
same,"GFP response, % of DMSO",[3],98.9%
CCCCn1c(=O)c(C(=O)Nc2ccsc2C(=O)OC)c(O)c2ccccc21,GFP response vs DMSO,[2],101%
same,"GFP response, % of DMSO",[3],102%
O=[N+]([O-])c1ccc(N2CCNCC2)cc1Sc1ccccn1,GFP response vs DMSO,[2],97.8%
same,"GFP response, % of DMSO",[3],97.2%
O=C1NC(=O)N(CCc2ccc(F)cc2)C(=O)/C1=C/c1ccco1,GFP response vs DMSO,[2],94.4%
same,"GFP response, % of DMSO",[3],99.8%
CCOC(=O)C1=C(C)OC(N)=C(C(=O)OCC)[C@@]12C(=O)N(CC(N)=O)c1ccccc12,response,[4],-10.5%
COc1cc(/C=C/C(=O)c2c(O)n(CCc3ccccc3)c(=O)[nH]c2=O)ccc1O,GFP response vs DMSO,[2],98.8%
same,"GFP response, % of DMSO",[3],102%
CCOC(=O)c1cncn1C(C)c1ccccc1 (stereo not given),"GFP response, % of DMSO",[1],95%
same,response,[4],-9.36%
CC12CN3CC(C)(CN(C1)C3c1cccnc1)C2=O (stereo not given),response,[4],1.06%
O=C1/C(=C\c2ccc(Cl)c(Cl)c2)N2CCC1CC2,GFP response vs DMSO,[2],92.6%
same,"GFP response, % of DMSO",[3],95.5%
N#CC(C#N)=NNc1ccc(-n2ccc(C(F)(F)F)n2)cc1,GFP response vs DMSO,[2],114%
same,"GFP response, % of DMSO",[3],102%
O=C(O)c1nn(Cc2ccc(Cl)cc2Cl)c2ccccc12,GFP response vs DMSO,[2],100%
same,"GFP response, % of DMSO",[3],99.2%
CCN(CC)c1ccc(C=C2C(=O)NC(=S)NC2=O)cc1,GFP response vs DMSO,[2],95.2%
same,"GFP response, % of DMSO",[3],100%
CN1C(=O)C(=Cc2ccc(SC3CCCCC3)o2)C(=O)N(C)C1=O,GFP response vs DMSO,[2],98.8%
same,"GFP response, % of DMSO",[3],101%
O=C1NC(=O)N(c2ccccc2)C(=O)/C1=C/c1ccc(Sc2ccccc2)o1,GFP response vs DMSO,[2],108%
same,"GFP response, % of DMSO",[3],91.7%
CCN1CC2(COC(=O)c3ccccc3N)CCC(OC)C34C5CC6C(OC)CC(O)(C5C6OC)C(O)(C(OC)C23)C14 (stereo not given),response,[4],-0.45%
CC(C)[C@@]1(NC(=O)[C@@H]2C[C@@H]3c4cccc5[nH]cc(c45)C[C@H]3N(C)C2)O[C@@]2(O)[C@@H]3CCCN3C(=O)[C@H](Cc3ccccc3)N2C1=O,response,[4],-14.6%
Nc1ccc(N=Nc2ccccc2)cc1,GFP response vs DMSO,[2],103%
same,"GFP response, % of DMSO",[3],93.4%
CCOC(=O)C(C)Oc1cc(C)cc2oc(=O)c3c(c12)CCCC3 (stereo not given),response,[4],1.66%
Cc1cccn2c(NCC3CCCO3)c(C(C)C)nc12 (stereo not given),GFP response vs DMSO,[2],104%
same,"GFP response, % of DMSO",[3],105%
CN1CCN(c2ccc([N+](=O)[O-])c(Sc3ccccn3)c2)CC1,GFP response vs DMSO,[2],105%
same,"GFP response, % of DMSO",[3],98%
O=c1[nH]c(=O)n(Cc2ccc(F)cc2)c(O)c1C=NCCN1CCCCC1,GFP response vs DMSO,[2],101%
same,"GFP response, % of DMSO",[3],102%
O=C1NC(=O)N(Cc2ccco2)C(=O)/C1=C/c1ccc(-c2cccc([N+](=O)[O-])c2)o1,GFP response vs DMSO,[2],94.7%
same,"GFP response, % of DMSO",[3],90.9%
N#CC(C#N)=Cc1ccc(N2CCCC2)cc1,GFP response vs DMSO,[2],112%
same,"GFP response, % of DMSO",[3],109%
O=C(O)c1[nH]c(=O)[nH]c(=O)c1F,GFP response vs DMSO,[2],101%
same,"GFP response, % of DMSO",[3],102%
CCN(CC)c1ccc(/C=C/[N+](=O)[O-])cc1,GFP response vs DMSO,[2],108%
same,"GFP response, % of DMSO",[3],96.7%
CCC(C)N1C(=O)/C(=C\c2cnc(N(C)C)nc2)C(=O)NC1=S (stereo not given),GFP response vs DMSO,[2],104%
same,"GFP response, % of DMSO",[3],97.2%
Cc1nc2ccccc2c(=O)n1-c1ccc(C(=O)O)cc1,response,[4],0.79%
O=C1NC(=S)N(c2ccccc2)C(=O)/C1=C/c1ccco1,GFP response vs DMSO,[2],122%
same,"GFP response, % of DMSO",[3],103%
CC12CCC3C(CC=C4CC5(CCC43C)OCCO5)C1CCC2=O (stereo not given),response,[4],0.6%
Cc1cc(C=C2C(=O)N(C)C(=S)N(C)C2=O)c(C)n1-c1ccncc1,GFP response vs DMSO,[2],113%
same,"GFP response, % of DMSO",[3],100%
Cc1ccc(/C=C2\C(=O)NC(=O)N(CC3CCCO3)C2=O)s1 (stereo not given),GFP response vs DMSO,[2],92%
same,"GFP response, % of DMSO",[3],92.1%
CCCC(=O)OCC[N+](C)(C)C,response,[4],9.88%
Cc1c2ccncc2c(C)c2c1[nH]c1ccccc12,response,[4],-323%
O=c1oc2ccccc2c(O)c1[C@H]1c2ccc(O)cc2Oc2c1c(=O)oc1ccccc21,GFP response vs DMSO,[2],102%
same,"GFP response, % of DMSO",[3],90.4%
CC(=O)Nc1cc([As](=O)(O)O)ccc1O,response,[4],-23.7%
NCCc1ccc(O)cc1,response,[4],-14.8%
CC/C(=C\C=C\[C@@H]1C=C[C@@H]2CCC[C@H]2[C@@H]1C(=O)c1ccc[nH]1)[C@@H]1O[C@@H]([C@@H](C)C(=O)O)CC[C@@H]1C,response,[4],9.7%
CC12CN3CC(c4ccccc4)(CN(C1)C31CCCCC1)C2=O,response,[4],15.3%
O=C1NC(=S)NC(=O)C1=Cc1ccc2c(c1)CCN2CCCCl,GFP response vs DMSO,[2],103%
same,"GFP response, % of DMSO",[3],87.8%
CC1(C)OC(c2ccccc2)=C/C(=C/C=C2C(=O)NC(=S)NC2=O)O1,GFP response vs DMSO,[2],145%
same,"GFP response, % of DMSO",[3],92.3%
c1cnc2c(c1)ccc1ncccc12,response,[4],-15%
Clc1ccc(COC(Cn2ccnc2)c2ccc(Cl)cc2Cl)c(Cl)c1 (stereo not given),response,[4],-12.4%
C[C@]12CCC(=O)C(O)=C1CC[C@@H]1[C@@H]2CC[C@]2(C)C(=O)CC[C@@H]12,GFP response vs DMSO,[2],102%
same,"GFP response, % of DMSO",[3],101%
same,response,[4],4.26%
CCC(COC(=O)c1cc(OC)c(OC)c(OC)c1)(c1ccccc1)N(C)C (stereo not given),response,[4],-24.8%
COc1cc(/C=C2\C(=O)NC(=O)N(c3ccccc3)C2=O)c([N+](=O)[O-])cc1OC,response,[4],0.05%
NCC(O)c1ccc(O)cc1 (stereo not given),response,[4],8.68%
C#CCOc1cc(C2C3=C(COC3=O)Nc3cc4c(cc32)OCO4)ccc1OC (stereo not given),GFP response vs DMSO,[2],117%
same,"GFP response, % of DMSO",[3],103%
O=C1CSC2N1CCNC21CCCCC1 (stereo not given),response,[4],2.41%
CCCC(C)(COC(N)=O)COC(=O)NC(C)C (stereo not given),response,[4],-23.9%
C[C@H]1CCCC(=O)CCCCCc2cc(O)cc(O)c2C(=O)O1,response,[4],-25.5%
C[C@]12CCC(=O)C=C1CC[C@@H]1[C@@H]2C(=O)C[C@]2(C)C(=O)CC[C@@H]12,response,[4],-22.9%
